Data from PubChem BioAssay AID463173 (ICCB-Longwood Screening Facility, Harvard Medical School, 2010).
About 4,300 (8.3%) of roughly 52,000 compounds were called active. Rule as the data show it: active = survival mostly below about 52% (no sharp cut-off); inactive = mostly above about 56%. Only a selection was taken, and actives are over-represented in it overall.

tested on: DeltatarO mutant; assay: S. aureus survival, RN4220 and DeltatarO strains – OD600, teichoic acid synthesis inhibitors, primary screen (AID 463173); conditions: S. aureus RN4220 wild type/DeltatarO growth, OD600, 18 h, stronger effect = lower value, screened at 18.75 µg/mL (by protocol)

Row | SMILES | survival
1 | COc1cccc(-n2c(SCC(=O)Nc3nnc(C)s3)nc3c([nH]c4ccccc43)c2=O)c1 | 60% (inactive)
2 | Cc1ccccc1-c1nc(CNC(=O)NC2CCCCC2)c(C)o1 | 67% (inactive)
3 | CCOc1ccc(OCC)c(NC(=O)c2cnc3c(-c4ccccc4)c(C)nn3c2C)c1 | 91% (inactive)
4 | Cc1ccccc1C(=O)Nc1nc(-c2ccc(Br)cc2)ns1 | 49% (inactive)
5 | CC(Sc1nccn1C)C(=O)Nc1ccccc1C#N (stereo not drawn) | 85% (inactive)
6 | O=C(CSc1nc2c(c(=O)[nH]1)CN(Cc1ccc3c(c1)OCO3)CC2)Nc1ccc(F)cc1 | 75% (inactive)
7 | CCN(CC)CCNC(=O)C(=O)NCC(c1cccnc1)N1CCN(c2ccccc2)CC1 (stereo not drawn) | 100% (inactive)
8 | CCOC(=O)c1c(-c2ccc(OC)cc2)oc2ccc(OCc3ccc(Br)cc3)cc12 | 63% (inactive)
9 | CC(=O)Nc1ccc2nc(SCc3ccccc3)sc2c1 | 63% (inactive)
10 | CC(=O)c1ccc(NC(=O)/C=C/c2ccc(C)o2)cc1 | 48% (inactive)
11 | COc1ccc(NC(=O)c2noc3c2CCCC3)cc1Cl | 83% (inactive)
12 | Cc1ccc(C)c(CNC(=O)CN2C(=O)CSc3ccc(S(=O)(=O)N(C)C)cc32)c1 | 87% (inactive)
13 | O=C(CSc1nc2c([nH]c3ccccc32)c(=O)n1-c1ccccc1)N1CCCC1 | 84% (inactive)
14 | FC(F)(F)Oc1ccc2c(c1)NC(c1ccncc1)=NC(c1cccs1)=N2 | 91% (inactive)
15 | CCCn1c(-c2ccc(S(=O)(=O)N3CCOCC3)cc2)csc1=Nc1ccc(OCC)cc1 | 70% (inactive)
16 | COCCCN(Cc1ccco1)C(=O)c1cc2c(s1)-c1ccccc1OC2 | -3% (active)
17 | COc1cc(S(=O)(=O)N2CCCCC2C)c(OC)cc1Cl (stereo not drawn) | 114% (inactive)
18 | COC(=O)c1ccc(NC(=O)CSc2nc3cc4ccccc4cc3[nH]2)cc1 | 65% (inactive)
19 | CCOC(=O)c1cnc2ccc(OC(F)(F)F)cc2c1Nc1ccccc1C(=O)O | 37% (active)
20 | Cc1ccc(C(C)C)c(OCCCn2c(=O)oc3ccccc32)c1 | -3% (active)

Row | SMILES | survival
21 | CCOc1ccc(-c2nnn(CC(=O)NC3CCCCC3)n2)cc1 | 75% (inactive)
22 | O=C(NCc1ccccc1)C(=O)NCC(c1ccco1)S(=O)(=O)c1ccccc1 (stereo not drawn) | 76% (inactive)
23 | CC(C)(C)C1CCc2c(sc(NC(=O)c3cccc(Cl)c3)c2C(N)=O)C1 (stereo not drawn) | 70% (inactive)
24 | Cc1ccc(Cl)cc1NC(=O)Cn1c(=O)n(Cc2ccccc2)c(=O)c2oc3ccccc3c21 | 81% (inactive)
25 | CCN1c2cc(C)ccc2-n2cccc2C12CCN(C(=O)Nc1cc(OC)c(OC)c(OC)c1)CC2 | 93% (inactive)
26 | COC(=O)c1ccccc1NC(=O)Cn1ncc2c(C)n(Cc3ccc(F)cc3)c(C)c2c1=O | 52% (inactive)
27 | Cc1nc(N2CCCC2)c2c(C(=O)Nc3ccc(Br)cc3F)c(C)oc2n1 | 25% (active)
28 | CCCCN(C)CC(O)Cn1cc(/C=C/C(=O)c2ccc(OCC)cc2)c2ccccc21 (stereo not drawn) | 6% (active)
29 | Cc1cc(C)n(C(C)CC(=O)Nc2cccc(C#N)c2)n1 (stereo not drawn) | 78% (inactive)
30 | COc1ccc(CN2CCN(c3ncnc4sc5c(c34)CCCC5)CC2)cc1F | 33% (active)
31 | CCOC(=O)c1cnn2c(C(F)(F)F)cc(-c3ccc(Br)cc3)nc12 | 102% (inactive)
32 | CN(C)c1ccc(-c2nc(-c3ccco3)no2)cc1[N+](=O)[O-] | 52% (inactive)
33 | CCc1ccc(NC(=O)COC(=O)CCCC2=NS(=O)(=O)c3ccccc3N2)cc1 | 109% (inactive)
34 | CCC(Oc1ccccc1F)C(=O)Nc1cc(-c2ccccc2)no1 (stereo not drawn) | 35% (active)
35 | O=C(COCc1cc(-c2ccco2)on1)Nc1cc(Cl)ccc1O | 0% (active)
36 | COc1ccc(-n2c(SCC(=O)Nc3nnc(C)s3)nc3c([nH]c4ccccc43)c2=O)cc1 | 83% (inactive)
37 | CCCCCN1C(C(=O)c2ccccc2)=C(NC(C)=O)c2ccccc2S1(=O)=O | 58% (inactive)
38 | COc1ccc(CNC(=O)CCS(=O)(=O)c2ccc3c(c2)oc(=O)n3C)cc1 | 75% (inactive)
39 | CCOc1ccc(-n2nc(CO)c(C(=O)NCCCc3ccccc3)n2)cc1 | 89% (inactive)
40 | Fc1ccc(Nc2c(-c3ccco3)nc3ccccn23)cc1 | 53% (inactive)

Row | SMILES | survival
41 | CC(C)CCNC(=O)CN1C(=O)CSc2ccc(S(=O)(=O)N3CCC(C)CC3)cc21 | 72% (inactive)
42 | CCc1ccc(CNC(=O)c2c(C)oc3ncn(CC(C)C)c(=O)c23)cc1 | 88% (inactive)
43 | COC(=O)c1ccccc1NC(=O)N(Cc1ccc(C)cc1)Cc1cccn1-c1nnc(N2CCCC2=O)s1 | 123% (inactive)
44 | COc1ccc2oc(=O)c(C(=O)N3CCN(c4cc(Cl)ccc4Cl)CC3)cc2c1 | 48% (active)
45 | O=C(CN1C(=O)COc2ccc(S(=O)(=O)Nc3ccccc3)cc21)NCc1ccccc1Cl | 102% (inactive)
46 | COc1cccc(N2CCN(C(=O)CN3CCSc4ccccc43)CC2)c1 | 83% (inactive)
47 | CCOc1ccc(CCNC(=O)c2oc(=O)c3ccccc3c2-c2ccc(C)cc2)cc1OCC | 70% (inactive)
48 | Cc1cccc(Nc2c(-c3cccs3)nc3nc(C)cc(C)n23)c1 | 151% (inactive)
49 | CC(Nc1ccc(-c2nc(-c3cccnc3)no2)cc1[N+](=O)[O-])c1ccccc1 (stereo not drawn) | 79% (inactive)
50 | COc1cccc2[nH]c(C(=O)NCc3ccc4c(c3)CCN4C(=O)c3ccc(F)cc3)cc12 | 84% (inactive)
51 | COc1ccc(OCC(=O)Nc2ccc3c(c2)OCO3)cc1 | 76% (inactive)
52 | Cc1ccc(-n2c(CCC(=O)O)ccc2-c2cccs2)cc1C | 46% (inactive)
53 | COc1cccc(NC(=O)c2ccc(CNS(=O)(=O)c3ccc4c(c3)C(C)(C)C(=O)N4C)cc2)c1 | 51% (inactive)
54 | CCOC(=O)N1CCC(NC(=O)c2ccc3c(c2)N(Cc2cc(C)ccc2C)C(=O)c2ccccc2S3=O)CC1 (stereo not drawn) | 42% (active)
55 | Cc1cccc2cc(CN(C(=O)c3ccco3)C3CCCC3)c(=O)[nH]c12 | 51% (inactive)
56 | Cc1cccc(C(=O)Nc2c(-c3ccccc3)nc3cc(C)ccn23)c1 | 27% (active)
57 | Cc1cc(C)cc(NC(=O)C2CCC(CNS(=O)(=O)c3ccc4c(c3)C(C)(C)C(=O)N4C)CC2)c1 (stereo not drawn) | 102% (inactive)
58 | O=C(c1ccc(F)cc1)N1CCC(c2nc3ccccc3o2)CC1 | 83% (inactive)
